Some test systems named below: SK-MEL-2 melanoma; EKVX NSCLC; SN12C renal; UO-31 renal; TK-10 renal; ACHN renal; CAKI-1 renal; A498 renal; CCRF-CEM leukemia; MOLT-4 leukemia; SR leukemia; RPMI-8226 leukemia; OVCAR-8 ovarian; OVCAR-5 ovarian; OVCAR-4 ovarian; SK-OV-3 ovarian; IGROV1 ovarian; OVCAR-3 ovarian; NCI/ADR-RES ovarian; HS 578T breast.
Common to all, as to test: NCI-60 one-dose screen, 48 h (100 = growth as untreated, 0 = no growth, -100 = all killed)
What all share (settings): 10 µM unless noted

About 83,000 compounds went through this panel and 20% of them were active in at least one assay; those are over-represented in the sample as a whole.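 Cell lines were cultured in 96-well plates, exposed to a single compound concentration, and assessed for percent growth 48 hours later.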 Unmarked numbers belong to inactive results. The source made the active and inactive calls. Rule for the calls: active = growth percent below 10; inactive = the rest.

`O=c1ccc2nc(-c3ccccc3)nn(-c3ccccn3)c-2c1`: the growth is 96.8% with SK-MEL-2 melanoma; 109% in the experiment with EKVX NSCLC; 93.1% with SN12C renal; 20.5% in the experiment on UO-31 renal; -83.4% (active) with TK-10 renal; -91.9% (active) with ACHN renal. Besides, the growth in the experiment on CAKI-1 renal was 77.4%; in the experiment with A498 renal, 88.2%; with CCRF-CEM leukemia it was 1.08% (active); in the experiment on MOLT-4 leukemia, -10.6% (active); in the experiment with SR leukemia it was 1.2% (active); in the experiment on RPMI-8226 leukemia, 35.8%. Besides, the growth in the experiment on OVCAR-8 ovarian is 80%; with OVCAR-5 ovarian, 117%; with OVCAR-4 ovarian, 83.5%; in the experiment on SK-OV-3 ovarian, 83.9%; with IGROV1 ovarian, 89%; with OVCAR-3 ovarian it was -14.9% (active). In the experiment with NCI/ADR-RES ovarian, the growth is 101%.
As for `CCN(CC)c1ccc(/C=N/NC(=O)c2ccccc2Nc2ccnc(C(F)(F)F)c2)c(O)c1`, the growth in the experiment on SK-MEL-2 melanoma is 94.1%; with EKVX NSCLC it was 30.5%; with SN12C renal, 22.2%; in the experiment on UO-31 renal, 16%; with TK-10 renal it was 33.3%; with ACHN renal, 11.9%. Moreover, the growth is 56.9% in the experiment on CAKI-1 renal; 47.8% in the experiment on A498 renal; 14.5% in the experiment on CCRF-CEM leukemia; 59.6% with MOLT-4 leukemia; 65.1% in the experiment on SR leukemia; 26.5% in the experiment on RPMI-8226 leukemia. The growth in the experiment with OVCAR-8 ovarian was 35.1%; with OVCAR-5 ovarian it was 57.3%; in the experiment with OVCAR-4 ovarian it was 33.1%; in the experiment with SK-OV-3 ovarian, 19.9%; with IGROV1 ovarian, 47.5%; in the experiment with OVCAR-3 ovarian, 36.7%. Besides, the growth with NCI/ADR-RES ovarian was 17.3%.
On to `N#Cc1nn(-c2ccccn2)c(N)c1C#N`, for which the growth is 93.7% in the experiment on SK-MEL-2 melanoma; 94% in the experiment with EKVX NSCLC; 105% in the experiment on SN12C renal; 91.1% with UO-31 renal; 98.7% in the experiment on TK-10 renal; 99.6% in the experiment with ACHN renal. Moreover, the growth with CAKI-1 renal is 92.7%; with A498 renal it was 106%; in the experiment with CCRF-CEM leukemia, 105%; with MOLT-4 leukemia, 92.9%; in the experiment on SR leukemia, 86.2%; with RPMI-8226 leukemia, 110%. Also, the growth with OVCAR-8 ovarian was 106%; in the experiment with OVCAR-5 ovarian, 97.5%; in the experiment on OVCAR-4 ovarian it was 105%; in the experiment on IGROV1 ovarian, 108%; with OVCAR-3 ovarian, 114%; in the experiment with HS 578T breast, 105%. For the same compound, in the experiment with NCI/ADR-RES ovarian, the growth is 104%.
As for `c1ccc2c(-c3cnn4cc(-c5ccc(N6CCNCC6)cc5)cnc34)ccnc2c1`, the growth with SK-MEL-2 melanoma is -59.2% (active); with EKVX NSCLC it was -37.3% (active); in the experiment with SN12C renal, -75.5% (active); with UO-31 renal, -93.4% (active); in the experiment on TK-10 renal, -74.8% (active); with ACHN renal, -99.3% (active). Moreover, the growth is -99.6% (active) in the experiment on CAKI-1 renal; -87% (active) in the experiment on A498 renal; -48.2% (active) in the experiment with CCRF-CEM leukemia; -28.7% (active) with MOLT-4 leukemia; -19.1% (active) with SR leukemia; -52.8% (active) with RPMI-8226 leukemia. The growth is -46.9% (active) in the experiment with OVCAR-8 ovarian; -85.3% (active) with OVCAR-5 ovarian; -65.8% (active) with OVCAR-4 ovarian; -86.4% (active) in the experiment with SK-OV-3 ovarian; -79.7% (active) in the experiment on IGROV1 ovarian; -83.2% (active) with OVCAR-3 ovarian. The growth with NCI/ADR-RES ovarian is -42.5% (active).
Turning to `COc1cc(/C=C/C(=O)c2ccc(-n3cc(CN4CCN(c5cc6c(cc5F)c(=O)c(C(=O)O)cn6C5CC5)CC4)nn3)cc2)cc(OC)c1OC`, the growth in the experiment on SK-MEL-2 melanoma is 102%; in the experiment on EKVX NSCLC, 80.8%; in the experiment on SN12C renal, 58.8%; in the experiment with UO-31 renal it was 65.4%; in the experiment with TK-10 renal, 97.8%; with ACHN renal, 93.4%. Moreover, the growth with CAKI-1 renal was 68.7%; in the experiment with A498 renal it was 34.9%; in the experiment with CCRF-CEM leukemia, 34.6%; with MOLT-4 leukemia it was 80.4%; with SR leukemia it was 21.3%; in the experiment with RPMI-8226 leukemia, 6.02% (active). Besides, the growth with OVCAR-8 ovarian was 80.7%; in the experiment on OVCAR-5 ovarian, 92.7%; in the experiment on OVCAR-4 ovarian, 96.7%; in the experiment on IGROV1 ovarian it was 79.4%; with OVCAR-3 ovarian, 84.9%; in the experiment on HS 578T breast it was 71.2%. In addition, in the experiment with NCI/ADR-RES ovarian, the growth is 85.6%.
As for `COc1cccc(-c2nn(-c3ccccc3)cc2-c2ccnc(-c3cccnc3)c2)c1`, the growth in the experiment with SK-MEL-2 melanoma was 87.4%; in the experiment on EKVX NSCLC, 93.3%; in the experiment on SN12C renal, 101%; with UO-31 renal, 62.1%; in the experiment on TK-10 renal it was 104%; in the experiment on ACHN renal, 92.6%. Besides, the growth in the experiment on CAKI-1 renal was 102%; in the experiment on A498 renal, 98.6%; with CCRF-CEM leukemia, 99%; in the experiment on MOLT-4 leukemia, 88.1%; in the experiment with SR leukemia it was 74.9%; with RPMI-8226 leukemia, 67.7%. For the same compound, the growth with OVCAR-8 ovarian was 105%; with OVCAR-5 ovarian, 95.9%; in the experiment on OVCAR-4 ovarian it was 82.7%; with IGROV1 ovarian it was 94.8%; in the experiment on OVCAR-3 ovarian, 96.8%; in the experiment on HS 578T breast, 120%. The growth with NCI/ADR-RES ovarian was 90.6%.
For `C=C(CNCCc1ccc(O)cc1)[C@@H]1CC[C@]2(CO)CC[C@]3(C)[C@H](CC[C@@H]4[C@@]5(C)CCC(N)C(C)(C)[C@@H]5CC[C@]43C)[C@@H]12` (stereo partly drawn), the growth is -81.4% (active) with SK-MEL-2 melanoma; -62.8% (active) in the experiment on EKVX NSCLC; -81.7% (active) with SN12C renal; -98.9% (active) in the experiment with UO-31 renal; -84.5% (active) in the experiment on TK-10 renal; -71.9% (active) with ACHN renal. The growth with CAKI-1 renal is -81.8% (active); in the experiment with A498 renal, 64.5%; with CCRF-CEM leukemia, -26.8% (active); in the experiment with MOLT-4 leukemia it was -32.4% (active); in the experiment with SR leukemia, -43.9% (active); in the experiment with RPMI-8226 leukemia, -46.5% (active). In addition, the growth was -56.8% (active) in the experiment with OVCAR-8 ovarian; 11.4% in the experiment on OVCAR-5 ovarian; -16.2% (active) in the experiment with OVCAR-4 ovarian; -6.7% (active) in the experiment on SK-OV-3 ovarian; -57.3% (active) in the experiment with IGROV1 ovarian; -53.5% (active) in the experiment on OVCAR-3 ovarian. Besides, the growth with NCI/ADR-RES ovarian was 60.4%.

The record behind these values is PubChem BioAssay (NCI).
